The list is not random: actives were taken first. Their share in the collection is about 10%.
Luc counter: Counterscreen for Luciferase (Kinase-Glo TM) Inhibition. Kinase-Glo luciferase, ATP luminescence, 8 min. Potency, µM (doses to about 38.3 µM), for the others: at the top dose activity change, negative = inhibition, actives largely listed as inhibitors. hit rate 0.28% among 200,000; active = well fitted inhibition curve with a large enough effect; inconclusive = small, poorly fitted or top-dose-only effect; also: potency is read from the fitted curve at half-maximal effect; nearly all actives have a fitted effect of over 60% in size
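Inhibition of Kinase-Glo luciferase light generation was assessed at 10 uM ATP in pH 7.2 imidazole buffer, with luminescence measured after eight minutes at ambient temperature.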
HPGD block: qHTS Assay for Inhibitors of HPGD (15-Hydroxyprostaglandin Dehydrogenase) | purified HPGD, NADH fluorescence kinetic, PGE2 substrate | Potency, µM, for inactives: at the highest dose activity change, negative = inhibition, actives largely listed as inhibitors | hit rate 4.3% among 150,000; also: potency is read from the fitted curve at half-maximal effect
Target sequence (P15428 whole entry, looked up): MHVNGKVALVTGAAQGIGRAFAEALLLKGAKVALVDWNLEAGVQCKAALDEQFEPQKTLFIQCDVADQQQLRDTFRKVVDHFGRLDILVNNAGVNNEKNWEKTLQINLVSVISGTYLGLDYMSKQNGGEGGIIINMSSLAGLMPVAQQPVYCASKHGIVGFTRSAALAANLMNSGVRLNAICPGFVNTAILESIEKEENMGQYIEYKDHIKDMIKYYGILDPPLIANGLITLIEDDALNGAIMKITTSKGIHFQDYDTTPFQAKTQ
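20 nM HPGD preincubated 15 min at room temperature with compound in 50 mM Tris-HCl pH 8, 0.01% Tween 20. Started with 1 mM NAD+ and 30 uM prostaglandin E2; NADH fluorescence (360/450 nm) read 5 times over 30-s intervals, last minus first.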
PNC inhibitor: High Content Assay for Compounds that inhibit the Assembly of the Perinucleolar Compartment; PC3M PTB-GFP, PNC prevalence imaging, 16 h; active compounds read low; activity change (PNC), negative = inhibition, % at 10 µM; hit rate 3.1% among 140,000; AID 2417, 2010;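 active = readout at or below -70, meaning at least 70% loss of cells showing the perinucleolar compartment, a nuclear body marking cancer cells; inconclusive = readout between -30 and a set limit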;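 also: plate controls were DMSO wells for no effect and camptothecin positive control wells for full effect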
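PC3M cells stably expressing PTB-GFP, 750–1000 cells/well, treated 16 h at 37 °C with compound (23 nl of library stock), in duplicate. After paraformaldehyde fixation and Hoechst stain, imaged at 20x; PNC prevalence scored by image analysis.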
LMNA splice mod: qHTS Assay for Modulators of Lamin A Splicing. HeLa LMNA splicing GFP/RFP minigene ratio, 48 h. Potency, µM (series often up to 46.1 µM), without a hit: at the highest dose ratio change, negative = inhibition, actives largely listed as inhibitors. hit rate 0.01% among 200,000; active = well fitted inhibition curve with a large enough effect in the signal ratio, with a control signal flat, not every such curve was filed as active; inconclusive = small, poorly fitted or top-dose-only effect, or effect the other way, or a change in a side signal; the % refers to the signal ratio; also: potency is read from the fitted curve at half-maximal effect
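S3 HeLa stable clones carrying a lamin A-EGFP splicing minigene plus DsRed2 were seeded at 600 cells/well in Opti-MEM with 2% FBS, pin-dosed and incubated 48 h at 37°C. Acumen cytometry (488 nm) gave the GFP/RFP total-intensity ratio.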
ALDH1A1 inh: qHTS Assay for Inhibitors of Aldehyde Dehydrogenase 1 (ALDH1A1). hit rate 7.3% among 220,000. Purified ALDH1A1, NADH fluorescence, propionaldehyde substrate. Potency, µM (doses to about 75.3 µM), inactives show at the top dose activity, negative = inhibition, hits mostly inhibitors. Aldehyde dehydrogenase 1A1 (Homo sapiens), P00352;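 also: potency is read from the fitted curve at half-maximal effect; plate controls were no enzyme wells and a reference inhibitor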
Target sequence (P00352 whole entry, looked up): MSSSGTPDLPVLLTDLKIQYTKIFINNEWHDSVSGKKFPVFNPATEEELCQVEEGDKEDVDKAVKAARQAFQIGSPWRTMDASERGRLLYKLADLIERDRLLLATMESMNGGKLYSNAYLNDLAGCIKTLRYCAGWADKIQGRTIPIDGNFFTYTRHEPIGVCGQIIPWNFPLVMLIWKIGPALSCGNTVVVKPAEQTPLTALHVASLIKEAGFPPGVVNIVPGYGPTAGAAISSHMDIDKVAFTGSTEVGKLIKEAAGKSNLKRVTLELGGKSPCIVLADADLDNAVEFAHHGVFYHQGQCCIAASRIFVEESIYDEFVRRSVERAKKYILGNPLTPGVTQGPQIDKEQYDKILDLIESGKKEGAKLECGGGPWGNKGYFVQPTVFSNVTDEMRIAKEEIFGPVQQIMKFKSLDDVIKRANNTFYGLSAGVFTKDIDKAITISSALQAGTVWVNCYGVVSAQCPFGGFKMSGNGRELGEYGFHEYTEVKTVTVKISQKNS
Numbers without * were called inactive; ? = inconclusive; nt = not tested or not shown; ! = not active in a repeat; [ ] = another dose, or the depositor's remark. Unless noted, calls follow the shape of the dose curve; as a rule, active = well fitted inhibition curve with a large enough effect (not every such curve was filed as active); inconclusive = small, poorly fitted or top-dose-only effect, or another doubt; inactive = no such curve, though single readings can be large or run the other way. Unless noted, % is scaled to controls: 0 for no effect and ±100 for the full control effect.

SMILES	Luc counter	HPGD block	PNC inhibitor	LMNA splice mod	ALDH1A1 inh
CNCCc1c[nH]c2ccc(O)cc12	-0.3%	-5.0%	nt	?	1.9%
Nc1c2c(nc3sc4c(c13)CCCCC4)CCCC2	-11.9%	-17.1%	-113.0*	?	?
CS(=O)(=O)c1ccc([C@H](O)[C@H](CF)NC(=O)C(Cl)Cl)cc1	-2.7%[17.1 µM]	-9.9%	nt	?	7.8%[20.9 µM]
Cc1cc(OC(=O)CCCNC(=O)OC(C)(C)C)c2c3c(c(=O)oc2c1)CCC3	6.7%	-12.0%	-10.3	14.0%	?
CCOC(=O)CBr	nt	-11.8%	nt	nt	?
O=C1NC(=O)N(Cc2ccccc2)C(=O)/C1=C\c1ccco1	3.8%	nt	nt	?	?
Nc1c(Br)cc([N+](=O)[O-])cc1[N+](=O)[O-]	nt	-1.9%	nt	nt	25.1µM*
CC(C)c1ccc(N2C(=O)NC(=O)/C(=C/C=C/c3ccco3)C2=O)cc1	11.7%	3.16µM*	19.2	12.4%	-9.0%
COc1ccc(N2C(=O)NC(=O)/C(=C\c3ccccc3[N+](=O)[O-])C2=O)cc1	-1.5%	nt	nt	13.6%[46 µM]	18.9µM*
CCOC(=O)N1CCN(Cc2ccccc2F)CC1	3.2%	-0.6%	9.1	6.8%	14.1µM*
CCn1c(=O)oc2cc(NC(=O)CCl)ccc21	4.3%	nt	nt	?	1.58µM*
Cc1ccccc1-n1c(O)c(/C=C2/C(c3ccccc3)=Nc3ccccc32)c(=O)[nH]c1=O	-1.9%	28.2µM*	?	?	?
O=c1[nH]c(=O)n(CCc2ccccc2)c(O)c1C=NCCCn1ccnc1	-1.7%	-12.8%	-2.3	-4.6%	8.0%
CC(=O)CCc1ccccc1	nt	-11.5%	nt	nt	25.1µM*
CN(C)/C=c1\sc2c(C#N)cc(C(=O)c3ccc(Br)cc3)n2c1=O	0.0%	-11.7%	63.6	3.8%	2µM*
COc1ccccc1N1CCN(C2CCN(C(=O)c3cccs3)CC2)CC1	2.4%	7.2%	-118.9*	5.1%	?
Oc1ccc(/C=N/NP(=S)(c2ccccc2)c2ccccc2)cc1	-4.6%	31.6µM*	3.6	-3.8%	20µM*
CC(=O)NC(Cc1ccc(N(CCCl)CCCl)cc1)C(=O)O (stereo not drawn)	2.9%	-12.2%	212.5	?	2.9%
CC1C(=O)OC2C1CC[C@@]1(C)C=CC(=O)[C@@]3(C)O[C@@]213 (stereo partly drawn)	-0.4%	2.7%	nt	nt	4.3%
C[C@]1(C(=O)O)CCC[C@]2(C)c3cc(O)ccc3CC[C@@H]12	1.4%	-13.4%	nt	nt	2.1%
CC(C)c1cc2c(c(O)c1O)[C@]1(C(=O)O)CCCC(C)(C)C1CC2 (stereo partly drawn)	-7.8%	3.16µM*	nt	nt	15.8µM*
CSSC	nt	-5.1%	nt	nt	2.8%
N[C@]1(C(=O)O)CC[C@@H](C(=O)O)C1 (racemic)	nt	nt	nt	nt	2.9%
ClC1=C(Cl)C2(Cl)C3C(Cl)C(Cl)CC3C1(Cl)C2(Cl)Cl (stereo not drawn)	nt	-4.2%	nt	nt	-16.4%
O=c1[nH]c(=O)n(Cc2ccco2)c(O)c1C=NCCN1CCOCC1	0.1%	-12.2%	15.4	1.9%	-14.1%
SMILES	Luc counter	HPGD block	PNC inhibitor	LMNA splice mod	ALDH1A1 inh
CC(Cc1cccc(C(F)(F)F)c1)NCCCc1ccccc1 (stereo not drawn)	nt	nt	nt	nt	-12.3%
CCc1ccc(N2NC(=O)/C(=C/C=C/c3ccco3)C2=O)cc1	-3.5%	-18.5%	-27.6	-11.6%	3.16µM*
O=P(O)(OP(=O)(O)c1ccccc1)c1ccccc1 (tested in a mixture with another compound)	-3.5%[7.66 µM]	-8.6%	nt	nt	-0.1%[13.5 µM]
COC(=O)C1=Nc2ccccc2/C1=C\c1c(O)n(-c2cc(OC)ccc2OC)c(=O)[nH]c1=O	-3.2%	14.1µM*	?	3.0%	?
CCOC(=O)N(c1ccccc1)P1(=S)OCCO1	-2.9%	?	21.3	13.0%	?
Cc1cc(CN(C)C)c(OC(=O)N(C)C)cc1C	nt	nt	-121.8*	-1.1%	6.3%
Cc1ccc(/C=C2/C(=O)NC(=O)N(C)C2=O)cc1	1.1%	-29.4%	-26.3	-13.5%	0.3%
O=c1[nH]c(=O)n(Cc2ccccc2)c(O)c1C=NCCN1CCNCC1	-0.2%	22.4µM*	7.8	4.9%	15.8µM*
COc1cc(C2SCC(=O)Nc3c2c(C)nn3-c2ccccc2)cc(OC)c1OC (stereo not drawn)	-2.5%	-18.0%	42.7	-10.3%	1.5%
N#CC(C#N)=NNc1ccc(OC(F)(F)F)cc1	2.7%	-27.4%	nt	nt	2.82µM*
CC(C)(C)OOC(C)(C)C	nt	-6.9%	nt	nt	-4.1%
CCCCCc1nc2c(c(=O)c3ccccc3n2C)c(=O)n1C1CCCCCC1	-0.5%	-0.8%	?	-18.7%	3.55µM*
Cc1nccc2c1[nH]c1ccccc12	-0.5%	?	nt	-3.2%	?
CO[C@H]1[C@H](O)[C@H](O[C@@H]2[C@H](Oc3cccc4c(O)c5c(=O)oc6ccc(C)c7c(=O)oc(c34)c5c67)O[C@@H](C)[C@H](O)[C@H]2O)O[C@@H](C)[C@@H]1O	-2.3%[7.66 µM]	-2.5%	nt	nt	-11.6%[13.5 µM]
CC(C)c1cc2c(c(O)c1O)[C@@]1(C(=O)O)CCCC(C)(C)[C@@H]1CC2	0.8%[39.9 µM]	15.8µM*	nt	nt	14.1µM*
ClC1=C(Cl)C(Cl)(Cl)C(Cl)=C1Cl	nt	-7.7%	nt	nt	28.2µM*
CNC1=CN(O)C(c2ccccc2)=c2cc(Cl)ccc2=N1	-0.2%[39.9 µM]	-14.4%	nt	?	13.8%
CN1C(=O)C(Cc2cccc3ccccc23)C(=O)N(C)C1=O	2.4%	-22.8%	5.8	4.4%	?
CC/C(=N\Nc1ccccc1)c1c(O)[nH]c(=O)[nH]c1=O	nt	nt	nt	nt	-0.9%
CN(C)CCN(C)CCc1ccc(Cl)c(Cl)c1	1.2%	-5.7%	nt	nt	-11.5%
Nc1ccccc1-c1ccccc1	nt	-11.7%	nt	nt	?
CCCCC/C=C\C/C=C\C/C=C\C/C=C\CCCC(=O)N[C@H](C)CO	-1.0%[39.9 µM]	-1.3%	nt	nt	7.08µM*!
Cc1cc(OC(=O)CCNC(=O)OC(C)(C)C)c2c3c(c(=O)oc2c1)CCC3	-0.7%	?	-108.8*	?	1.78µM*
CN1CCN(S(=O)(=O)c2cnc(Cl)c(Br)c2)CC1	4.2%	-2.4%	-20.7	?	2.51µM*
CCCCN1C(=O)/C(=C/C=C/c2ccco2)C(=O)NC1=S	-1.0%	10µM*	-87.7*	-3.9%	15.8µM*
N[C@@H](Cc1c[nH]c2cc([N+](=O)[O-])ccc12)C(=O)O	-6.5%[7.66 µM]	-7.7%	nt	nt	3.8%[13.5 µM]
